Bioassay records: PubChem BioAssay, National Center for Advancing Translational Sciences (NCATS)
Sampled rows, rich in hits. Any-hit rate of the full collection: about 7.2%.
HCV inhibitor: blocks hepatitis C virus; Huh7.5.1 HCVcc-Cre infection, luciferase reporter, 44 h; Potency, µM (top dose mostly 41.8 µM), for the others: at the top dose activity change, negative = inhibition, most hits filed as inhibitors; actives 3.4% (n = 340,000); note: % is set by controls: 0 for no effect and ±100 for the full control effect
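Reporter virus HCVcc-Cre (~0.5 moi) infects cells exposed to compound; seeding density 1,000 cells/well with 4 h settling beforehand. Luminescence, 15 sec read, taken 44 h post-infection following a 15 min RT substrate incubation.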
RE007 growth inh: less growth of the S. pombe RE007 Vpr strain | S. pombe RE007 Vpr strain, BacTiter-Glo ATP luminescence, 24 h | Potency, µM (doses to about 92.2 µM), for inactives: top-dose activity change, negative = less growth, most hits filed as inhibitors | actives 0.21% (n = 360,000); active = well fitted falling curve with a large enough effect; inconclusive = small, poorly fitted or top-dose-only effect; inactive = no such curve, though single readings can be large or run the other way; note: % is set by controls: 0 for no effect and ±100 for the full control effect; nearly all actives have a fitted effect of over 50% in size
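Fission yeast RE007 carrying one integrated HIV-1 vpr copy, seeded at OD 0.01 in PMG+AL medium with 23 nL pinned compound. Grown 24 h at 30 degrees; viability read by BacTiter-Glo luminescence after 5 min.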
MARV entry inh: Marburg virus entry inhibition; Marburg virus pseudotyped entry inhibition, cell reporter; Potency, µM (highest dose often 37.8 µM), without a hit: top-dose activity change, negative = inhibition, most hits filed as inhibitors; actives 1.8% (n = 300,000); AID 540276; calls by dose curve; tested in HEK293 cells; note: % is set by controls: 0 for no effect and ±100 for the full control effect
FMDV antiviral: blocks foot and mouth disease virus; FMDV antiviral cell-based qHTS; actives 1.2% (n = 410,000); Potency, µM (titrated, usually from 57.9 µM), inactives show at the top dose activity change, negative = inhibition, usual class: inhibitors; calls by dose curve; tested in HEK293T cells; note: read-out not given here; % is set by controls: 0 for no effect and ±100 for the full control effect; nearly all actives have a fitted effect of over 45% in size
Sm TGR block: S. mansoni TGR enzyme inhibition; Q962Y6; purified TGR, DTNB reduction, TNB absorbance 405 nm; actives 3% (n = 360,000); AID 485364; Potency, µM (titrated, usually from 114 µM), for the others: at the highest dose activity change, negative = inhibition, most hits filed as inhibitors; note: % is set by controls: 0 for no effect and ±100 for the full control effect; nearly all actives have a fitted effect of over 60% in size
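First, TGR (20 nM dispensed) and NADPH were mixed with compound. Second, a 15 min room-temperature incubation followed. Third, further NADPH and then DTNB were added to start the reaction. Finally, TNB absorbance was monitored kinetically.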
Lassa entry inh: Lassa virus entry inhibition. Lassa virus pseudotype entry inhibition, cell reporter. Potency, µM (titrated, usually from 37.9 µM), without a hit: at the highest dose activity change, negative = inhibition, hits mostly inhibitors. actives 1.2% (n = 300,000). AID 540256; calls by dose curve; tested in HEK293 cells; note: % is set by controls: 0 for no effect and ±100 for the full control effect; nearly all actives have a fitted effect of over 50% in size
HCV confirm: HCV inhibition, cherry-pick confirmation; actives 78% (n = 640); shares compounds with HCV inhibitor; AID 720575; Potency, µM (series often up to 41.8 µM), inactives show top-dose activity, negative = inhibition, usual class: inhibitors; HCVcc-Cre infectious virus cell assay, luciferase, inhibition; note: nearly all actives have a fitted effect of over 80% in size
HCV host tox: counter-screen for HCV inhibitors: host cell cytotoxicity. HCV host cell line cytotoxicity counterscreen. shares compounds with HCV inhibitor. Potency, µM (highest dose often 41.8 µM), for inactives: top-dose activity change, negative = cytotoxicity, most hits filed as inhibitors. actives 22% (n = 640);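 note: 44 h compound exposure; % is set by controls: 0 for no effect and ±100 for the full control effect; nearly all actives have a fitted effect of over 55% in size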
* marks the source's active call; other numbers are inactive results; ? = inconclusive; . = not tested or not shown; ! = a repeat was not active; [ ] = another dose, or the depositor's remark. Unless noted, calls come from the whole dose curve; as a rule, active = well fitted curve in the direction sought with a large enough effect; inconclusive = small, poorly fitted or top-dose-only effect, or another doubt; inactive = no such curve, though single readings can be large; an effect the other way counts as inactive or inconclusive. Potency is the fitted concentration of half-maximal effect.

SMILES	HCV inhibitor	RE007 growth inh	MARV entry inh	FMDV antiviral	Sm TGR block	Lassa entry inh	HCV confirm	HCV host tox
CC(C)CC(N)C(=O)NC(C)C(=O)O (stereo unspecified)	.	.	.	6.4%	.	.	.	.
CCCCCNc1nc2sc3c(c2c(=O)n1-c1cccc(Cl)c1)CCN(C)C3	1µM*	6.1%	?	-7.3%	5.4%	-2.1%	2.23µM*	21.7%
CCOC(=O)c1cc2c(=O)n3cccc(C)c3nc2n(CC(C)C)c1=NC(=O)c1ccco1	?	-14.0%	-10.7%[46.1 µM]	-10.0%	-31.9%	2.5%[46.1 µM]	.	.
CCn1c2c(c(=N)c3c1CCC3)CCC2	1.7%	36.8%	?	-18.5%	-0.1%	2.0%	.	.
COc1ccc(C(=O)NCCNc2nc3c(C)cccc3cc2C#N)cc1OC	?	-0.1%	.	-27.5%	5.8%	.	17.7µM*	25.5%
CCN(CC)C(=O)C1CCN(c2nnc(C)c3c(C)n(-c4ccc(Cl)cc4)nc23)CC1	.	.	.	-2.7%	-2.5%	5.7%[46.1 µM]	.	.
C/C(=N\NC(=O)c1c[nH]c2ccccc12)c1ccc2c(c1)OCO2	-13.7%	-14.5%	.	35.2%	-6.4%	.	.	.
CC(=O)c1sc(NC(=O)CCS(=O)(=O)c2ccc(C)cc2)nc1C	2.82µM*	8.3%	?	-7.2%	35.5µM*	-25.2%	?	?
Cc1[nH]nc2c1-c1nc3ccccc3nc1C(C)(C)C2	5.62µM*	8.4%	?	?	5.4%[11.4 µM]	?	7.91µM*	?
CCn1c2c(c3cc(Cl)ccc31)CCCC2=O	?	-4.1%	.	0.0%	-14.4%	.	.	.
Cc1c(CC(=O)NCc2ccccc2)c(=O)oc2c(C)c(O)ccc12	.	.	?	-6.8%	0.2%	?	.	.
Cc1cc(Oc2ccc(N)cn2)ccc1Cl	?	-2.1%	8.1%	28.4%	?	-3.6%	?	48.6%
O=C(CN(Cc1ccccc1)C1=NCCS1)c1ccc(Cl)cc1	6.31µM*	1.4%	?	-16.4%	-12.8%	13.0%	8.87µM*	-7.4%
COc1ccc(OC)c(NC(=O)c2ccccc2SC)c1	8.91µM*	-16.8%	?	18.0%	-0.4%	-5.0%	?	-13.0%
COc1ccccc1C(=O)N1c2ccccc2C(C)(c2ccc(Cl)cc2)CC1(C)C (stereo unspecified)	.	.	.	?	-8.7%	?	.	.
CC(=O)c1sc(Nc2nc3ccc(F)cc3s2)nc1C	-17.4%	?	?	0.8%	7.6%	?	.	.
COc1ccc(-n2c(=O)c(-c3cccs3)nc3cnc(N4CCN(C)CC4)nc32)cc1	.	.	.	-9.6%	.	.	.	.
CCCCCOC(=O)CSc1nc2c(c(=O)[nH]c(=O)n2C)n1Cc1ccc(Cl)cc1	2.82µM*	1.7%	35.1%	-14.6%	-23.1%	-2.9%	5.6µM*	19.8%
COc1ccccc1N1CCN(C(=O)c2cc3c(=O)n(Cc4cccnc4)ccc3nc2C)CC1	.	.	.	-16.9%	3.1%	-1.7%[46.1 µM]	.	.
Nc1ncnc2c1ncn2[C@H]1O[C@@H](CSCC[C@@H](N)C(=O)O)[C@H](O)[C@@H]1O	.	.	.	7.1%	.	.	.	.
COc1cccc(-c2nc(CS(=O)CC(=O)N3CCN(c4cccc(C(F)(F)F)c4)CC3)c(C)o2)c1 (stereo unspecified)	.	.	.	?	?	-22.4%[46.1 µM]	.	.
O=C(COc1ccccc1)NNc1c2ccccc2nc2ccccc12	1µM*	-2.9%	11.2µM*	25.1µM*	5.9%	?	1.58µM*	-94.4%
COc1ccc(N2CCN(CCCNC(=O)C3CCC(CNc4nc(=S)[nH]c5ccccc45)CC3)CC2)cc1 (stereo unspecified)	2.51µM*	-16.1%	?	?	2.2%	?	6.28µM*	22.3µM*
CCCCn1c(=N)n(CC(O)COc2cccc(C)c2)c2ccccc21 (stereo unspecified)	8.91µM*	-4.2%	?	?	-4.7%	?	14.1µM*	?
CC1=C(c2ccc(C)cc2)S(=O)(=O)N(Cc2ccc(C(=O)NCc3ccccc3F)cc2)C1=O	.	.	.	-17.1%	-6.6%	-0.6%[46.1 µM]	.	.
SMILES	HCV inhibitor	RE007 growth inh	MARV entry inh	FMDV antiviral	Sm TGR block	Lassa entry inh	HCV confirm	HCV host tox
Cc1ccc(Cl)cc1NC(=O)c1cc(CN2CCCC2)on1	.	.	.	0.0%	-3.2%	10.0%[46.1 µM]	.	.
ClC1=C(Cl)[C@]2(Cl)[C@@H]3[C@H]4C[C@H]([C@@H]5O[C@H]45)[C@@H]3[C@@]1(Cl)C2(Cl)Cl	.	.	.	-29.2%	.	.	.	.
CCc1nnc(NC(=O)C2CCN(c3ncnc4sc(C)c(C)c34)CC2)s1	-11.1%	-5.1%	.	?	4.3%	.	.	.
CCOc1ccc(NC(=O)N2CCN3CCCCC3C2)cc1 (stereo unspecified)	.	.	.	-13.2%	-0.5%	18.2%[46.1 µM]	.	.
C#CCN1C=CC(=O)[C@@H](OC(=O)Nc2ccc(Cl)cc2)[C@H]1c1ccccc1Br	8.91µM*	-15.5%	.	-17.0%	.	.	?	0.6%
CC(=O)Nc1ccc(NC(=O)c2c(C)nn(-c3ccccc3)c2-n2cccc2)cc1	.	.	-22.3%[46.1 µM]	-20.5%	-11.7%	-26.0%[46.1 µM]	.	.
COc1ccc(N/N=C(/N=Nc2nc(C)cc(=O)[nH]2)c2ccccc2)cc1	4.47µM*	?	4.47µM*	-7.6%	-7.8%	5.01µM*	7.91µM*	11.2µM*
CC1=C[C@@H](COCc2ccccc2)O[C@@]2(C1)C(=O)N(CC1CC1)c1ccccc12	.	.	0.8%[14.2 µM]	.	.	.	.	.
Cc1cc(Br)c(S(=O)(=O)NCc2ccncc2)cc1C	3.16µM*	0.0%	?	-2.6%	-13.2%	?	1.99µM*	6.28µM*
CCCn1nc(C(=O)Nc2cccc(S(=O)(=O)N3CCOCC3)c2)c2ccccc2c1=O	.	-5.2%	.	?	.	.	.	.
CC(=O)c1c(C)oc2c1cc(NS(=O)(=O)c1ccc(C(C)(C)C)cc1)c1ccccc12	.	.	.	-27.5%	10.1%	-26.5%[46.1 µM]	.	.
O=C(OCCOc1cccc(Cl)c1)c1cc(S(=O)(=O)N2CCCCC2)ccc1N1CCOCC1	?	-7.8%	?	?	9.2%	?	3.53µM*	6.28µM*
CCOC(=O)C1CCN(C(=O)CCS(=O)(=O)c2cc3c(cc2Cl)NC(=O)CO3)CC1	.	.	.	-7.8%	11.8%	3.2%[46.1 µM]	.	.
CC(C)C(=O)Nc1ccc(N2CCN(C(=O)c3cccs3)CC2)cc1	17.5%	-4.6%	13.7%	-14.2%	-15.8%	4.4%	.	.
CCOc1ccc2c(C)nc(NC3=NC(C)(C)C=C(C)N3)nc2c1	5.01µM*	-3.4%	?	-20.0%	-4.0%	-17.8%	7.05µM*	?
Cc1ccc(-c2nc(CS(=O)CC(=O)NCc3ccccc3Cl)c(C)o2)cc1 (stereo unspecified)	.	.	2.9%[46.1 µM]	27.5%	-29.4%	7.5%[46.1 µM]	.	.
COCCNC(=O)c1cc(-c2ccccc2)n(CC2CC(c3ccc(OC)cc3)=NO2)n1 (stereo unspecified)	12.9%	12.8%	.	0.0%	-1.0%	.	.	.
CC1(c2ccc3ccccc3c2)NC(=O)N(CC(=O)N2CCN(Cc3ccccc3)CC2)C1=O (stereo unspecified)	3.16µM*	14.9%	.	?	6.8%	.	0.887µM*	3.15µM*
